# Measured values reported in PubChem BioAssay (NCI).
# Where “and” joins values, the source holds several entries; their conditions need not be identical. Equal values may be shown once. Compounds without any hit were thinned out: in the full panel of roughly 83,000, 20% have a hit.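 Method: cells in 96-well plates; compound added at one concentration; 48 h incubation; percent growth measured; values under 10 scored active.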 Calls of active or inactive are those of the source.
# Legend:
# Experiment in all cases: NCI-60 one-dose screen, 48 h (100 = growth as untreated, 0 = no growth, -100 = all killed)
# Settings in all cases: 10 µM
# [1] = system: NCI-H23 lung
# [2] = system: NCI-H322M lung
# [3] = system: HOP-62 NSCLC
# [4] = system: NCI-H460 lung
# [5] = system: HOP-92 NSCLC
# [6] = system: NCI-H522 lung
# [7] = system: A549/ATCC NSCLC
# [8] = system: 786-0 renal
# [9] = system: COLO 205 colon
# [10] = system: DU-145 prostate
# [11] = system: K-562 leukemia
# [12] = system: MALME-3M melanoma
# [13] = system: MDA-MB-231 breast
# [14] = system: SF-268 CNS
# [15] = system: SF-295 CNS
# [16] = system: SF-539 CNS
# [17] = system: UACC-257 melanoma
# [18] = system: M14 melanoma
# [19] = system: NCI-H226 lung
# [20] = system: RXF 393 renal
Structure (SMILES),growth [1],growth [2],growth [3],growth [4],growth [5],growth [6],growth [7],growth [8],growth [9],growth [10],growth [11],growth [12],growth [13],growth [14],growth [15],growth [16],growth [17],growth [18],growth [19],growth [20]
COc1cc(/C=C/[N+](=O)[O-])cc(OC)c1OC,45% (inactive),36.1% (inactive),16.8% (inactive),6.31% (active),58.1% (inactive),-54.8% (active),54.2% (inactive),-48% (active),-53.4% (active),9.73% (active),5.19% (active),-30.2% (active),34% (inactive),28.6% (inactive),69% (inactive),-61.3% (active),-15.8% (active),-6.32% (active),–,–
COc1ccccc1/C=C/[N+](=O)[O-],74.9% (inactive),102% (inactive),97.1% (inactive),74.4% (inactive),–,62.6% (inactive),75.5% (inactive),93.1% (inactive),–,48.2% (inactive),33.8% (inactive),97.5% (inactive),73% (inactive),76.1% (inactive),93.9% (inactive),64% (inactive),71.8% (inactive),59.8% (inactive),96.1% (inactive),1.37% (active)
COS(=O)(=O)c1ccccc1,98.5% (inactive),106% (inactive),102% (inactive),112% (inactive),105% (inactive),111% (inactive),105% (inactive),115% (inactive),113% (inactive),114% (inactive),103% (inactive),111% (inactive),123% (inactive),95.9% (inactive),109% (inactive),101% (inactive),101% (inactive),–,–,109% (inactive)
NNc1ccccc1,108% (inactive),114% (inactive),85.4% (inactive),60.4% (inactive),–,–,84.3% (inactive),79.7% (inactive),85.4% (inactive),98.4% (inactive),19.5% (inactive),118% (inactive),89.8% (inactive),82.6% (inactive),80.5% (inactive),99.3% (inactive),107% (inactive),46.6% (inactive),96.3% (inactive),123% (inactive)
NC(Cc1ccccc1)c1ccccc1 (configuration not stated),97.7% (inactive) and 105% (inactive),102% (inactive) and 103% (inactive),105% (inactive),107% (inactive) and 111% (inactive),–,94.5% (inactive),111% (inactive),97.4% (inactive) and 98.4% (inactive),–,117% (inactive) and 120% (inactive),108% (inactive) and 94.4% (inactive),106% (inactive) and 109% (inactive),102% (inactive) and 95% (inactive),106% (inactive) and 103% (inactive),102% (inactive) and 104% (inactive),103% (inactive) and 97.2% (inactive),106% (inactive) and 95.4% (inactive),95.1% (inactive) and 94% (inactive),91.9% (inactive) and 97.7% (inactive),105% (inactive) and 109% (inactive)
CC(C)(C)OOC(=O)/C=C\C(=O)OOC(C)(C)C,103% (inactive),–,97.7% (inactive),109% (inactive),88.3% (inactive),107% (inactive),110% (inactive),108% (inactive),110% (inactive),112% (inactive),104% (inactive),141% (inactive),97.5% (inactive),93.8% (inactive),138% (inactive),93.8% (inactive),99.4% (inactive),–,102% (inactive),105% (inactive)
O=[N+]([O-])/C=C\c1ccc2c(c1)OCO2,87.2% (inactive),113% (inactive),–,84.8% (inactive),79.3% (inactive),72.2% (inactive),81.7% (inactive),89.6% (inactive),89.8% (inactive),88.7% (inactive),78.2% (inactive),–,101% (inactive),86.7% (inactive),83.3% (inactive),94.8% (inactive),75% (inactive),76.6% (inactive),103% (inactive),74.4% (inactive)
O=c1[nH]c2ccccc2n1C1CCN(CCCC(c2ccc(F)cc2)c2ccc(F)cc2)CC1,59.8% (inactive) and 38% (inactive),64.2% (inactive) and 67.5% (inactive),84% (inactive) and -30.2% (active),-0.452% (active) and 2.65% (active),-42.3% (active) and 27.1% (inactive),62.3% (inactive) and 33.6% (inactive),39.5% (inactive) and 10.9% (inactive),-43.7% (active) and -57.1% (active),-50.3% (active) and -70.3% (active),56.7% (inactive) and 53.3% (inactive),-62.4% (active) and -55.3% (active),-8.01% (active) and -56.3% (active),40% (inactive) and 45.2% (inactive),23.6% (inactive) and 70.8% (inactive),6.63% (active) and 25.3% (inactive),77.3% (inactive) and -66.9% (active),-27.7% (active) and 24.7% (inactive),14.9% (inactive),–,52.9% (inactive) and -40.4% (active)
CC(=O)[O][Hg][c]1c(C)c(C)cc(C)c1C,-45.3% (active),3.3% (active),-82.6% (active),-16.7% (active),–,-96.4% (active),91.5% (inactive),19% (inactive),–,-61% (active),-10.1% (active),–,-51.5% (active),-74.4% (active),13.6% (inactive),41.9% (inactive),-64.1% (active),-87% (active),-5.8% (active),-45.5% (active)
Cc1cc([N+](=O)[O-])c2ccccc2[n+]1[O-],-25.5% (active) and -33.7% (active),-15.3% (active) and -45.7% (active),-20.4% (active) and -36.8% (active),-26.5% (active) and -38.4% (active),-8.69% (active) and -36.2% (active),-38.1% (active) and -83% (active),-23.4% (active) and -36.1% (active),-31.9% (active) and -30.8% (active),-63.1% (active) and -95.1% (active),-35.9% (active) and -37% (active),1.04% (active) and -22.1% (active),-20.8% (active) and -41% (active),-17.4% (active) and -36.7% (active),-12.7% (active) and -10.4% (active),-21% (active) and -59% (active),-49.2% (active) and -61.6% (active),8.15% (active) and -28% (active),-80.7% (active) and -70.6% (active),–,-51.4% (active) and -66.4% (active)
COC12c3c(C)cc(O)c4c(=O)occ(c34)C(=O)C1C13COC(=O)c4c(O)cc(C)c(c41)C(=O)C2C3OC(C)=O (configuration not stated),99.7% (inactive),95.4% (inactive),82.3% (inactive),97.9% (inactive),-9.88% (active),–,107% (inactive),95.7% (inactive),103% (inactive),113% (inactive),97.8% (inactive),92.7% (inactive),100% (inactive),100% (inactive),–,95.9% (inactive),106% (inactive),–,–,115% (inactive)
CC(=O)Nc1c2sscc-2n(C)c1=O,-95.3% (active),-100% (active),-100% (active),-77.4% (active),–,-90.8% (active),-65% (active),-100% (active),–,-100% (active),-72.9% (active),-89.7% (active),-92.4% (active),-80.4% (active),-96.5% (active),-94.9% (active),-44.5% (active),-96.7% (active),–,-92.5% (active)
CCCCCCCC[N+]12CN3CN(CN(C3)C1)C2,92% (inactive),84.8% (inactive),102% (inactive),101% (inactive),85.9% (inactive),97.9% (inactive),97.8% (inactive),89.5% (inactive),104% (inactive),101% (inactive),124% (inactive),98% (inactive),–,95% (inactive),95.6% (inactive),92.7% (inactive),98.9% (inactive),89.5% (inactive),–,105% (inactive)
NC(=O)c1cc([N+](=O)[O-])c(Cl)c([N+](=O)[O-])c1,88.6% (inactive),109% (inactive),105% (inactive),107% (inactive),14.1% (inactive),-4.01% (active),98.4% (inactive),91.2% (inactive),–,65.5% (inactive),–,71.3% (inactive),92.2% (inactive),101% (inactive),115% (inactive),98.1% (inactive),105% (inactive),78.6% (inactive),–,93.8% (inactive)
Oc1ccccc1-c1ccccc1,98.9% (inactive) and 104% (inactive),91.5% (inactive) and 109% (inactive),101% (inactive) and 103% (inactive),104% (inactive),98.7% (inactive) and 112% (inactive),95.2% (inactive),100% (inactive) and 95.8% (inactive),105% (inactive),–,103% (inactive) and 113% (inactive),93.2% (inactive) and 97.2% (inactive),99.1% (inactive) and 106% (inactive),95% (inactive),98% (inactive) and 104% (inactive),105% (inactive) and 112% (inactive),103% (inactive),97.6% (inactive) and 97.1% (inactive),113% (inactive),–,99% (inactive) and 106% (inactive)
